Test results: ChEMBL document CHEMBL1157539, “Thousands of chemical starting points for antimalarial lead identification” (Nature, 2010)

Key:
Format in all cases: functional
Plasmodium falciparum [1] = experiment: GSK_TCMDC: Inhibition of Plasmodium falciparum 3D7 in whole red blood cells, using parasite LDH activity as an index of growth. Test compounds present at 2uM
Plasmodium falciparum [2] = experiment: GSK_TCMDC: Inhibition of Plasmodium falciparum Dd2 in whole red blood cells, using parasite LDH activity as an index of growth. Test compounds present at 2uM
HepG2 = experiment: GSK_TCMDC: Percent inhibition of human HepG2 cell line. Test compounds present at 10uM.

Compound | Inhibition (Plasmodium falciparum [1]) | Inhibition (Plasmodium falciparum [2]) | Inhibition (HepG2)
COC(=O)C(c1ccc(NC(=O)[C@H](CC(C)C)NC(=O)OC(C)(C)C)cc1)c1ccc(NC(=O)[C@H](CC(C)C)NC(=O)OC(C)(C)C)cc1 | 94% | 42% | 0%
N#CCSc1nnc(-c2ccccc2)c2ccccc12 | 84% | 73% | 5%
O=C(Nc1ccc(Br)cc1)N1CCC(n2c(-c3ccccc3)nc3cccnc32)CC1 | 90% | 86% | 36%
CC(C)N1CCC(N(Cc2ccc(-c3ccc(C(F)(F)F)cc3)cc2)C(=O)Cn2c(SCc3cccc(F)c3F)cc(=O)c3ccccc32)CC1.O=C(O)C(O)C(O)C(=O)O | 100% | 77% | 52%
Cc1cc(N/N=C/c2ccccc2[N+](=O)[O-])c2ccc(F)cc2n1 | 100% | 100% | 32%
COCCCNC(=O)[C@H]1CNCCN1C(=O)c1ccccc1.O=C(O)C(F)(F)F | 97% | 95% | 53%
O=C(NCc1ccc(F)cc1)Nc1cccc(-c2ccc(-c3nc4ccccc4[nH]3)cc2)c1 | 100% | 49% | 45%
CC(NCC(O)Cn1c2ccccc2c2ccccc21)c1ccccc1.O=C(O)c1ccccc1 (configuration not stated) | 96% | 85% | 37%
C=C[C@]1(C)C[C@@H](OC(=O)c2n[nH]c3ccccc3c2=O)[C@]2(C)[C@H](C)CC[C@]3(CCC(=O)[C@H]32)[C@@H](C)[C@@H]1O | 96% | 84% | 0%
